Laboratory results taken from PubChem BioAssay (NCATS).
Results filed as inconclusive are left out. A call without a number means that no potency is given here. Active and inactive are the calls of the source. The call rests on the fitted dose curve; in most records, active means well fitted curve in the direction sought with a large enough effect; inconclusive means small, poorly fitted or top-dose-only effect, or another doubt; inactive means no such curve, though single readings can be large; an effect the other way counts as inactive or inconclusive. Bridge positions count the residues as written; N and C are the ends. Square brackets hold non-standard residues; d marks the D form. Side chains are listed from the residue outwards. Peptide text beside a SMILES is read from it. * marks the point of attachment. Phg(4-OMe) = COc1ccc([C@H](N)C(=O)O)cc1; d(aIle) = CC[C@H](C)[C@@H](N)C(=O)O; d(aThr) = C[C@@H](O)[C@@H](N)C(=O)O; NMeF = CN[C@@H](Cc1ccccc1)C(=O)O; Isobutyryl = CC(C)C(=O)*

How the values were obtained:
[1] = HEK293 18hr Apoptosis Induction qHTS against the NCATS CANVASS Library (AID 1347357); settings: HEK293 caspase-3/7 Caspase-Glo luminescence; series mostly up to 46.1 µM
Method in brief: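 Luminescent caspase-3/7 signal is measured in HEK293 cells exposed for 18 hours to an 11-point concentration series; doxorubicin serves as the plate control.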

[2] = HPAF-II 12hr Apoptosis Induction qHTS against the NCATS CANVASS Library (AID 1347358); settings: HPAF-II caspase-3/7 Caspase-Glo luminescence; series mostly up to 46.1 µM
Method in brief: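 Twelve-hour compound exposure of HPAF-II cells in DMEM with 10% FBS, then luminescent Caspase-Glo 3/7 detection after 15 min at room temperature; doxorubicin control.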

[3] = HEK293 24hr Apoptosis Induction qHTS against the NCATS CANVASS Library (AID 1347359); settings: HEK293 caspase-3/7 activation, Caspase-Glo luminescence; series mostly up to 46.1 µM
Method in brief: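 HEK293 cells (500/well, DMEM + 10% FBS) were exposed to compounds in an 11-point series for 24 hours at 37 degrees C, then caspase-3/7 activity was read by Caspase-Glo DEVD luciferase luminescence after 15 min.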

[4] = HPAF-II 18hr Apoptosis Induction qHTS against the NCATS CANVASS Library (AID 1347360); settings: HPAF-II caspase-3/7 luminescence; series mostly up to 46.1 µM
Method in brief: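 Apoptosis was scored as caspase-3/7 activity in HPAF-II pancreatic cancer cells treated 18 hours with an 11-point concentration series.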

[5] = HEK293 12hr Apoptosis Induction qHTS against the NCATS CANVASS Library (AID 1347361); settings: HEK293 caspase-3/7 Caspase-Glo luminescence; series mostly up to 46.1 µM
Method in brief: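 Apoptosis in HEK293 was scored as caspase-3/7 luminescence following 12 h treatment with a compound concentration series in qHTS format.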

[6] = system: NAD(P)H diaphorase (Clostridium kluyveri); assay: Diaphorse counterscreen qHTS: Assay Interference Panel against the NCATS CANVASS Library (AID 1347362); settings: Diaphorase enzyme, resazurin to resorufin fluorescence; series mostly up to 57.5 µM
Method in brief: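 Clostridium kluyveri diaphorase in PBS with 0.01% Tween-20 was preincubated 15 min at room temperature in the dark with compounds (11-point series). Resorufin fluorescence (ex 525/20, em 598/25) was read 5 min after adding resazurin/NADH.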

[7] = target: Luciferin 4-monooxygenase (Photinus pyralis) (UniProt P08659); assay: Firefly luciferase counterscreen qHTS: Assay Interference Panel against the NCATS CANVASS Library (AID 1347363); settings: purified firefly luciferase, luminescence inhibition, 5 min; series mostly up to 57.5 µM
Method in brief: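 Purified P. pyralis luciferase was added to compounds (11-point series) preincubated 15 min at room temperature with substrate containing 0.013 mM D-luciferin and 0.013 mM ATP; luminescence was read after 5 min.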

[8] = KB-3-1 Cancer Cell Toxicity qHTS against the NCATS CANVASS Library (AID 1347366); settings: KB-3-1 viability, CellTiter-Glo luminescence, 72 h; series mostly up to 46.1 µM; further: nearly all actives have a fitted effect of over 75% in size; further: potency means the concentration at half of the fitted maximal effect
Method in brief: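 Seed KB-3-1 cells at 500/well in DMEM with 10% FBS, add compounds, incubate 72 hr at 37C and 5% CO2, then add CellTiter-Glo and read luminescence after 10 minutes.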

[9] = qHTS for ATAD5 Agonist screened against the NCATS CANVASS Library (AID 1347367); settings: HEK293T ATAD5-luciferase reporter, luminescence, 16 h; series mostly up to 46.1 µM;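 further: luciferase reporter driven by ATAD5 which rises upon DNA damage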
Method in brief: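 Step one plated reporter cells and let them acclimate 5hr. Step two pinned compounds with MMS as positive and 0.46% DMSO as negative control. After 16hr incubation, fluorescence viability then luminescence were read.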

[10] = qHTS for ATAD5 Antagonist screened against the NCATS CANVASS Library (AID 1347370); settings: HEK293T-ATAD5-luc, 5-FUrd stimulated, luminescence, 16 h; series mostly up to 46.1 µM;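 further: HEK293T cells carrying an ATAD5 luciferase reporter co-treated with 10 µM 5-fluorouridine; nearly all actives have a fitted effect of over 65% in size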
Method in brief: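 HEK293T-ATAD5 luc reporter, 2000 cells/well; 5hr attach; cpd + 10 uM 5-FUrd; 16hr 37C, 5% CO2. Readouts: CellTiter-Fluor fluorescence (1hr), then Amplite luciferase luminescence (30min RT).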

[11] = J3T Cancer Cell Toxicity qHTS against the NCATS CANVASS Library (AID 1347371); settings: J3T dog glioma viability, ATP luminescence, 72 h; series mostly up to 46.1 µM; further: potency means the concentration at half of the fitted maximal effect
Method in brief: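 ATP-based cytotoxicity in canine J3T cells: 72 hr exposure at 37C, 11-point titration, CellTiterGlo luminescent detection.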

[12] = target: Nuclear receptor subfamily 1 group I member 3 (Homo sapiens) (UniProt Q14994); assay: qHTS for Constitutive Androstane Receptor (CAR) Antagonist screened against the NCATS CANVASS Library (AID 1347372); settings: HepG2-hCAR-CYP2B6 luciferase, CITCO-stimulated antagonist mode; series mostly up to 46.1 µM; further: potency means the concentration at half of the fitted maximal effect
Method in brief: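 Cells were seeded and left 4hr to attach, then received compound at 11 concentrations and 50 nM CITCO. Following 24hr incubation, fluorescence viability and luciferase luminescence were read sequentially.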

[13] = target: Nuclear receptor subfamily 1 group I member 3 (Homo sapiens) (UniProt Q14994); assay: qHTS for Constitutive Androstane Receptor (CAR) Agonist screened against the NCATS CANVASS Library (AID 1347373); settings: HepG2-hCAR-CYP2B6 luciferase reporter, ONE-Glo luminescence; series mostly up to 46.1 µM;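 further: every well also contained 1.5 µM PK11195 alongside the test compound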
Method in brief: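 In an 11-point concentration series, compounds were incubated 24hr with HepG2 cells carrying hCAR and a CYP2B6-2.2kb reporter, with PK11195 at 1.5uM final. A CellTiter-Fluor viability read preceded the ONE-Glo luminescence read.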

[14] = qHTS for Hypoxia signaling pathway (HIF-1) agonists against the NCATS CANVASS Library (AID 1347375); settings: HRE-bla ME-180 cells, HIF-1 beta-lactamase reporter, 17 h; series mostly up to 38.3 µM
Method in brief: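 An HRE-beta-lactamase ME-180 line is exposed for 17 h to an 11-point compound series, then read by CCF4-AM FRET. Cytotoxicity is measured in parallel in the same wells with CellTiter-Glo, and autofluorescence is checked separately.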

[15] = 10-beta competent E. coli microbial cell viability qHTS against the NCATS CANVASS Library (AID 1347376); settings: E. coli 10-beta viability, BacTiter-Glo ATP luminescence, overnight; series mostly up to 46.1 µM
Method in brief: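 Overnight 37C exposure of 10-beta E. coli (0.2 OD) to an 11-point concentration series; ATP-based luminescence after 20 min room-temperature reagent incubation; daunomycin as control.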

[16] = qHTS for Inflammasome Signaling Inhibitors: IL-1-beta AlphaLISA screen against the NCATS CANVASS Library (AID 1347379); settings: THP-1 LPS/ATP, IL-1B AlphaLISA secretion, 16 h; series mostly up to 57.5 µM;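 further: human THP-1 cells primed with LPS then triggered with ATP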;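 on potency: secreted IL-1B measured as AlphaLISA emission at 615 nm; potency means the concentration at half of the fitted maximal effect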
Method in brief: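 THP-1, 1 hr compound pre-incubation, then LPS 250 ng/mL + ATP 1.25 mM (final); 16 hr total with compound; IL-1B AlphaLISA, ex 680/em 615 nm; 11-point qHTS, up to 57.5 uM final.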

[17] = Inflammasome Signaling qHTS Counterscreen: IL-1-beta AlphaLISA counterscreen against the NCATS CANVASS Library (AID 1347381); settings: Purified IL-1beta AlphaLISA signal interference counterscreen; series mostly up to 57.5 µM;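 further: cell-free check with purified IL-1β in medium and no THP-1 cells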
Method in brief: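 Here, no cellular stimulation occurs; compounds in an 11-point series meet 4 pg purified IL-1-beta directly. Bead-based AlphaLISA detection follows (1 h acceptor/antibody, then 30 min donor, dark, room temperature), with excitation at 680 nm.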

[18] = Cytotoxicity qHTS for assessment of Hepg2 cells membrane integrity screened against the NCATS CANVASS Library (AID 1347387); settings: HepG2 LDH release (CytoTox-ONE) fluorescence, 5 h; series mostly up to 46.1 µM
Method in brief: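 Membrane damage in HepG2 monolayers was estimated from released LDH, measured with CytoTox-ONE (ex 560/em 590 nm), after 5 hr treatment across 0.59 nM - 46 uM final.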

[19] = qHTS for activators of dead-cell proteases activity screened against the NCATS CANVASS Library (AID 1347392); settings: HepG2 cytotoxicity, dead-cell protease luminescence, 5 h; series mostly up to 46.1 µM;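 further: luminescence from protease leaking out of membrane-damaged cells cleaving impermeant substrate; rising signal means more cytotoxicity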
Method in brief: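 Cytotoxicity in HepG2 cells was assessed by released protease cleaving AAF-aminoluciferin, with luminescence as signal. Exposure lasted 5 h at 37C across an 11-point series.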

[20] = Viability qHTS for inhibitors of the SERCaMP assay screened against the NCATS CANVASS Library (AID 1347400); settings: SH-SY5Y SERCaMP cells viability, CellTiter-Glo, 48 h; series mostly up to 92.2 µM; further: nearly all actives have a fitted effect of over 70% in size; further: potency means the concentration at half of the fitted maximal effect
Method in brief: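 Measures loss of viability in SERCaMP reporter SH-SY5Y cells treated for 48 h with compounds; luminescent ATP detection by CellTiter-Glo.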

Sequence of Luciferin 4-monooxygenase (Photinus pyralis) (P08659 whole entry, looked up): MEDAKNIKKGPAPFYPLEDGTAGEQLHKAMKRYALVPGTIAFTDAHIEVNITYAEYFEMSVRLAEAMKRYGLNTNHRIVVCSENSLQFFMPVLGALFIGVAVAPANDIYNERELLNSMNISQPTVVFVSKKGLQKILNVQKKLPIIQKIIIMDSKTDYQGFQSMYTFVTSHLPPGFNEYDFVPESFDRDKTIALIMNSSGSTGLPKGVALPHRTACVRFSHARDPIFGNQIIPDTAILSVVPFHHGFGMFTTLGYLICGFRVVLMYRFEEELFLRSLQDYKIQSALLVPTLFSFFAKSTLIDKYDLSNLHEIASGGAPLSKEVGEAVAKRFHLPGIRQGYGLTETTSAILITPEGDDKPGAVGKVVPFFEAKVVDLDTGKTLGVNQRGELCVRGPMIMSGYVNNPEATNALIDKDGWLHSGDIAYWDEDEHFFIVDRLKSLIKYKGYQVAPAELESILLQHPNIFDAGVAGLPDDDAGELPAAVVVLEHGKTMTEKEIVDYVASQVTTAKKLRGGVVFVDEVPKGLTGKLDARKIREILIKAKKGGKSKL
Sequence of Nuclear receptor subfamily 1 group I member 3 (Homo sapiens) (Q14994 whole entry, looked up): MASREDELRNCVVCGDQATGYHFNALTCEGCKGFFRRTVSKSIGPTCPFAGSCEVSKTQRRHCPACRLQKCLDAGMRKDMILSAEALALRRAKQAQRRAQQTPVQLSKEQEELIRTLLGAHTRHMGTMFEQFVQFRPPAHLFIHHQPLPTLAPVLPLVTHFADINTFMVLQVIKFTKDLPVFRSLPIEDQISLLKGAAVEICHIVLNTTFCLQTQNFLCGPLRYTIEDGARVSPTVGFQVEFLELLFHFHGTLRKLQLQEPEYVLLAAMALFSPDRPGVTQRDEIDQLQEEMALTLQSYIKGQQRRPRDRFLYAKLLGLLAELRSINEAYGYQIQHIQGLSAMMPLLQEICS

Structure (SMILES)	Potency [1]	Potency [2]	Potency [3]	Potency [4]	outcome [5]	Potency [6]	Potency [7]	Potency [8]	Potency [9]	Potency [10]	Potency [11]	Potency [12]	Potency [13]	outcome [14]	outcome [15]	Potency [16]	outcome [17]	outcome [18]	Potency [19]	Potency [20]
C/C1=C/[C@@H](C)[C@H](O)[C@@H](O)/C=C/CC/C=C/C(=O)O[C@@H]1[C@H](C)C(=O)CCCC1CC(=O)NC(=O)C1	inactive	inactive	inactive	inactive	inactive	inactive	inactive	inactive	inactive	inactive	inactive	inactive	inactive	inactive	inactive	inactive	inactive	inactive	inactive	inactive
C/C=C(/C)c1c(Cl)c(OC)c(C)c2c1Oc1c(Cl)c(O)c(Cl)c(C)c1C(=O)O2	inactive	inactive	inactive	inactive	inactive	–	inactive	inactive	inactive	–	–	inactive	inactive	inactive	inactive	inactive	inactive	inactive	inactive	inactive
O[C@H]1c2ccccc2-c2c3c(cc4c2[C@@H]1NCC4)OCO3	inactive	inactive	inactive	inactive	inactive	–	inactive	–	inactive	–	inactive	16.6 µM (active)	inactive	inactive	inactive	24.3 µM (active)	–	inactive	inactive	38.1 µM (active)
C[C@]12CCC[C@](C)(C(=O)O)[C@@H]1CC[C@@]1(C)c3cocc3CC[C@H]21	inactive	inactive	inactive	inactive	inactive	inactive	inactive	inactive	inactive	inactive	inactive	inactive	inactive	inactive	inactive	inactive	inactive	inactive	inactive	inactive
COc1c(O)cc2c(c1O)C(=O)c1c(coc1C)C2=O	inactive	inactive	inactive	inactive	inactive	inactive	inactive	inactive	inactive	inactive	inactive	inactive	inactive	inactive	inactive	inactive	inactive	inactive	inactive	inactive
CC(C)C[C@@H]1c2c(O)c(C=O)c(O)c(C=O)c2O[C@]2(C)C=C[C@@H](C(C)C)C[C@H]12	inactive	inactive	inactive	inactive	inactive	inactive	inactive	inactive	inactive	–	inactive	inactive	inactive	inactive	inactive	inactive	inactive	inactive	inactive	inactive
CN1CC[C@]2(c3cccc4c3N[C@H]3N(C)CC[C@@]43[C@]34CCN(C)[C@H]3Nc3ccccc34)c3ccccc3N[C@H]12	inactive	inactive	inactive	inactive	inactive	inactive	inactive	–	inactive	inactive	9.35 µM (active)	–	inactive	inactive	inactive	21.7 µM (active)	inactive	inactive	inactive	15.2 µM (active)
CC[C@H](C)[C@H]1NC(=O)[C@@H](NC(=O)C(C)C)[C@@H](C)OC(=O)[C@H](COC(=O)CNC(C)=O)NC(=O)[C@@H]([C@@H](C)O)NC(=O)[C@H](Cc2ccccc2)N(C)C(=O)[C@H](c2ccc(OC)cc2)NC1=O (Isobutyryl-T[d(aIle)][Phg(4-OMe)][NMeF][d(aThr)]S([Gly-Ac]); ester 1-C)	inactive	inactive	inactive	inactive	inactive	inactive	inactive	inactive	inactive	inactive	inactive	inactive	inactive	inactive	inactive	inactive	inactive	inactive	inactive	inactive
C=C1CC[C@@H](O[C@H]2C[C@@](O)([C@H](C)NC(=O)c3[nH]c(C)c(Cl)c3Cl)[C@H](O)[C@@H](C)O2)[C@@H]2C=C[C@H](C)C(/C(O)=C3/C(=O)[C@H](C(C)C)N([C@@H]4O[C@H](C)[C@H](OC(N)=O)[C@H](OC(C)=O)[C@@H]4OC)C3=O)[C@@H]12 (some centres not stated)	inactive	inactive	inactive	inactive	inactive	inactive	inactive	inactive	inactive	inactive	inactive	inactive	inactive	inactive	inactive	inactive	inactive	inactive	inactive	inactive
CC(=O)Oc1cc2c(c(OC(C)=O)c1C1CCc3cc(Cl)c(Cl)n31)C(=O)n1c-2cc(Cl)c1Cl (configuration not stated)	inactive	inactive	inactive	inactive	inactive	inactive	inactive	23.5 µM (active)	inactive	–	13.2 µM (active)	inactive	–	inactive	inactive	–	inactive	inactive	inactive	42.8 µM (active)
